Shown are actives, neighbours in structure and some others; about 2.6% of the full set was active somewhere.
Cruzain Triton – blocks cruzain activity in presence of Triton detergent. P25779. purified cruzain, Z-FR-AMC fluorescence, 0.01% Triton. Potency, µM, actives largely listed as inhibitors. 200,000 tested, 0.43% active; further: nearly all actives have a fitted effect of over 40% in size
Target sequence (P25779 123-467 limits assumed): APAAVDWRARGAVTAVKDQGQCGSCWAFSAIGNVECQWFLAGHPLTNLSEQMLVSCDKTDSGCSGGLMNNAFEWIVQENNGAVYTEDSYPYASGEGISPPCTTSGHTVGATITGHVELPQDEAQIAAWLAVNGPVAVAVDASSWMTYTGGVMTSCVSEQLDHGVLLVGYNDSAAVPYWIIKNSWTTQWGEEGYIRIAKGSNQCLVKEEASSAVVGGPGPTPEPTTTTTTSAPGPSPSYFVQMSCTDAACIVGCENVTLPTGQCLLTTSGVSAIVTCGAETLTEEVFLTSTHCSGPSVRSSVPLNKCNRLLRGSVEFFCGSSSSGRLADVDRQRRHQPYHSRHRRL
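Cruzain (1.5 nM) preincubated 15 min at RT with compound in 100 mM sodium acetate pH 5.5, 5 mM DTT, 0.01% Triton X-100. Reaction started with 2 uM Z-FR-AMC; AMC fluorescence (ex 360/em 450 nm) change over 60 s gave rate.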
Cruzain inh noDet – cruzain (T. cruzi) inhibition without detergent | purified cruzain, Z-FR-AMC fluorescence, no detergent | Potency, µM, hits mostly inhibitors | 200,000 tested, 2.3% active | AID 1476; further: nearly all actives have a fitted effect of over 40% in size
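Purified cruzain at 1.5 nM, pre-incubated 15 min with compound at room temperature in 100 mM sodium acetate pH 5.5, 5 mM DTT, 0.00005% Triton X-100. Reaction started with 2 uM Z-FR-AMC; AMC fluorescence increase over 60 s gives rate.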
Hits are given with their value. The call rests on the fitted dose curve; in most records, active means well fitted curve in the direction sought with a large enough effect; inconclusive means small, poorly fitted or top-dose-only effect, or another doubt; inactive means no such curve, though single readings can be large; an effect the other way counts as inactive or inconclusive.

Screening COCCOC(=O)c1c(C)n(S(=O)(=O)c2ccc(C)cc2)c2ccc(NS(=O)(=O)c3ccc(C)cc3)cc12 returned Cruzain Triton inactive and Cruzain inh noDet 10µM.
`CC1CCC(NC(=O)C2(C)Cc3ccccc3C(=O)N2Cc2ccccc2Cl)CC1` (stereo unspecified) gave Cruzain Triton inactive and Cruzain inh noDet inactive.
Screening COc1ccccc1CNc1nc(-c2ccoc2)nc2ccccc12 returned Cruzain Triton inactive and Cruzain inh noDet 25µM.
Screening COc1ccc(-c2nc(NC(=O)c3ccc(OCC(=O)N4CCOCC4)c(OC)c3)sc2C)cc1 returned Cruzain Triton inactive and Cruzain inh noDet inconclusive.
For CC1=C(C(=O)Nc2ccccc2C)C(c2cccs2)n2nc(SCc3cc(C)ccc3C)nc2N1 (stereo unspecified) the results were Cruzain Triton inactive and Cruzain inh noDet inactive.
COc1ccc(C(=O)NCc2nc(-c3cccc(C)c3)no2)cc1OC was read as Cruzain Triton inactive and Cruzain inh noDet inconclusive.
For CCCc1cc(=O)[nH]c(SCc2nc(-c3ccc(C)cc3)no2)n1 the results were Cruzain Triton inactive and Cruzain inh noDet inactive.
For CCCn1c(C)cc(-c2csc(N)n2)c1C the results were Cruzain Triton inactive and Cruzain inh noDet inconclusive.
Cc1cc(C)c(S(=O)(=O)N2CCN(c3ccc([N+](=O)[O-])c(-n4nc(C)cc4C)c3)CC2)c(C)c1 was read as Cruzain Triton inactive and Cruzain inh noDet 20µM.
For O=C(Nc1c(C(=O)Nc2ccc(F)cc2)oc2ccccc12)c1cc2ccccc2o1 the results were Cruzain Triton inactive and Cruzain inh noDet 13µM.
Screening N#CCCn1c(=O)c(-c2ccc(Cl)cc2)nc2cnc(Oc3ccccc3)nc21 returned Cruzain Triton inactive and Cruzain inh noDet inactive.
Screening CC(=O)N1CCc2cc(S(=O)(=O)NC(CC(C)C)C(=O)NCCc3ccccc3)ccc21 (stereo unspecified) returned Cruzain Triton inactive and Cruzain inh noDet inactive.
Nc1ccc(-c2ccc(Nc3cc(S(=O)(=O)O)c(N)c4c3C(=O)c3ccccc3C4=O)cc2)c(S(=O)(=O)O)c1 was read as Cruzain Triton inactive and Cruzain inh noDet inactive.
For COc1ccc(S(=O)(=O)N(C)CC(=O)Nc2ccc3c(c2)OCO3)cc1 the results were Cruzain Triton inactive and Cruzain inh noDet inactive.
Cc1ccc(NC(=O)CCCN2C(=O)COc3ccc(C)cc32)c(Cl)c1 was read as Cruzain Triton inactive and Cruzain inh noDet inactive.
Screening CCCC(=O)NC(=S)Nc1ccccc1C(F)(F)F returned Cruzain Triton inactive and Cruzain inh noDet inactive.
`Cc1ccccc1-c1noc(-c2cc(C(C)C)[nH]n2)n1` gave Cruzain Triton inactive and Cruzain inh noDet inactive.
Cc1ccc(S(=O)(=O)N2CCN(C(=O)CSc3ncc(C(F)(F)F)cc3Cl)CC2)cc1 was read as Cruzain Triton inactive and Cruzain inh noDet inactive.
`COc1ccc(-n2c(=O)c3sc4ccccc4c3n(CC(=O)NC3CCCCC3)c2=O)cc1` gave Cruzain Triton inactive and Cruzain inh noDet inactive.
CC1CCN(c2ccc(NC(=S)NC(=O)c3ccc(-c4cccc([N+](=O)[O-])c4)o3)cc2)CC1 was read as Cruzain Triton inactive and Cruzain inh noDet inconclusive.
For CC(C)(C)NC(=O)C(Cc1ccccc1)NS(=O)(=O)c1cccc2nsnc12 (stereo unspecified) the results were Cruzain Triton inactive and Cruzain inh noDet inactive.
Screening C=CCN1C(=O)/C(=C\c2ccc(Cl)cc2)N=C1SCC(=O)NC1CCCCC1 returned Cruzain Triton inactive and Cruzain inh noDet 10µM.
Screening CCC1=C(c2ccc(C)cc2)S(=O)(=O)N=C1N1CCC(C(=O)NCc2ccc(N(C)C)cc2)CC1 returned Cruzain Triton inactive and Cruzain inh noDet inactive.
CC(=O)N1CCN(C(=S)c2ccc(N(C)C)cc2)CC1 was read as Cruzain Triton inactive and Cruzain inh noDet inactive.
Screening Cc1ccc2c(c1)C1CCCC3C1N2CC(=O)N3Cc1ccccc1 (stereo unspecified) returned Cruzain Triton inactive and Cruzain inh noDet 13µM.
`CSc1ccc(CCNC(=O)c2ccc3c(Cl)c4c(nc3c2)CCCC4)cc1` gave Cruzain Triton inactive and Cruzain inh noDet inactive.
Screening O=C(Nc1nnc(C2CC2)s1)c1cc(S(=O)(=O)N2CCN(c3ccccc3)CC2)ccc1Cl returned Cruzain Triton inactive and Cruzain inh noDet inconclusive.
For COc1ccccc1NS(=O)(=O)c1cc(NC(=S)NCCN2CCOCC2)ccc1N1CCOCC1 the results were Cruzain Triton inactive and Cruzain inh noDet inconclusive.
Screening Cc1ccc2c(CC(=O)Nc3ccc(S(=O)(=O)N4CCCCC4C)cc3)coc2c1C (stereo unspecified) returned Cruzain Triton inactive and Cruzain inh noDet inconclusive.
Screening Cc1cc(C)cc(NC(=O)c2cc(S(=O)(=O)N3CCCCC3)c[nH]2)c1 returned Cruzain Triton inactive and Cruzain inh noDet inactive.
Screening O=C(NCC(c1cccnc1)N1CCc2ccccc21)c1ccc(F)c(F)c1 (stereo unspecified) returned Cruzain Triton inactive and Cruzain inh noDet inconclusive.
`COc1ccccc1N1CCN(C(=O)Cn2c(=O)nc(-c3ccccc3)c3ccccc32)CC1` gave Cruzain Triton inactive and Cruzain inh noDet inactive.
Cc1cc(C)c(C(=O)Nc2ccccc2)c(SCC(=O)Nc2ccc(Br)cc2C)n1 was read as Cruzain Triton inactive and Cruzain inh noDet inactive.
`O=C(Cn1cnc2c(cnn2-c2ccc(Cl)cc2)c1=O)NCCc1ccccc1` gave Cruzain Triton inactive and Cruzain inh noDet 25µM.
Cc1ccc(-n2nc3c(c2NC(=O)C(C)(C)C)CSC3)c(C)c1 was read as Cruzain Triton inactive and Cruzain inh noDet inactive.
`C/C(CC(=O)Nc1ccc(Cl)cc1Cl)=N\NC(N)=S` gave Cruzain Triton 10µM and Cruzain inh noDet 7.9µM.
O=C(Oc1oc(-c2ccco2)nc1C=Nc1ccccc1)c1ccco1 was read as Cruzain Triton 14µM and Cruzain inh noDet 16µM.
`CCOC(=O)N1CCc2c(sc3c2c(=O)n(-c2ccc(CC)cc2)c(=O)n3Cc2ccc(F)cc2Cl)C1` gave Cruzain Triton inactive and Cruzain inh noDet inactive.
`COCCn1c(-c2cc(OC)c(OC)c(OC)c2)nc2nc3ccccc3nc21` gave Cruzain Triton inactive and Cruzain inh noDet inactive.
For Cc1cccc(C(=O)NCc2nc3ccccc3n2Cc2ccccc2Cl)c1 the results were Cruzain Triton inactive and Cruzain inh noDet inactive.
`CCOc1ccc2[nH]c(=O)c(CN(CCO)Cc3nnnn3CCc3ccccc3)cc2c1` gave Cruzain Triton inactive and Cruzain inh noDet inactive.
Screening Cc1ccc2c(CC(=O)N(Cc3ccc(N(C)C)cc3)Cc3ccco3)coc2c1C returned Cruzain Triton inactive and Cruzain inh noDet inactive.
For O=C(CSCc1ccc(F)cc1)N1CCc2c([nH]c3ccccc23)C1c1ccc(Cl)cc1 (stereo unspecified) the results were Cruzain Triton inactive and Cruzain inh noDet 7.9µM.
Screening CCOC(=O)c1c(C)[nH]c(C(=O)COC(=O)CNC(=O)c2ccccc2Cl)c1C returned Cruzain Triton 11µM and Cruzain inh noDet 13µM.
For Cc1ccc(O)c(C=Nc2ccc3[nH]ncc3c2)c1 the results were Cruzain Triton inconclusive and Cruzain inh noDet inactive.
For O=C(Cc1ccccc1)N(Cc1cccnc1)c1nc2ccc(F)cc2s1 the results were Cruzain Triton inactive and Cruzain inh noDet inactive.
Cc1c(C(=O)Nc2cccc(C(F)(F)F)c2)sc2nc[nH]c(=O)c12 was read as Cruzain Triton inactive and Cruzain inh noDet inactive.
Screening Cc1ccc(S(=O)(=O)c2nc(C)oc2NCc2ccccc2)cc1 returned Cruzain Triton 20µM and Cruzain inh noDet 20µM.
For COc1cccc(N=Nc2c(N)[nH]n3c(=O)cc(-c4ccccc4)nc23)c1 the results were Cruzain Triton inactive and Cruzain inh noDet 13µM.

Screening results (PubChem BioAssay)
